According to PubChem BioAssay AID1159580 (chemical genetic matrix, 2015):
The whole screen tested about 5,500 compounds, of which about 2,000 (36%) were called active. About 18% were inconclusive and are not listed. The list shows a part of the results. A number with no mark means an inactive call. No stated cut-off is given here; in the data, active means normalized growth mostly below about 0.91 (no sharp cut-off); inconclusive means no clear call, values can overlap the other calls; inactive means mostly above about 0.92.

Assay: chemical genetic growth profiling, strain panel (AID 1159580);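 further: tested at 20 µM; growth read once vehicle control cultures reached saturation at 30 °C; 1 = growth at the plate median or of vehicle wells; lower values mean less growth of the strain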
Conditions: growth OD
[1] = S. cerevisiae deletion strains, locus YAL013W, strain DEP1, active compounds read low
[2] = S. cerevisiae deletion strains, locus YBR229C, strain ROT2, active compounds read low
[3] = S. cerevisiae deletion strains, locus YDL101C, strain DUN1, active compounds read low
[4] = S. cerevisiae deletion strains, locus YDL134C, strain PPH21, active compounds read low
[5] = S. cerevisiae deletion strains, locus YDR150W, strain NUM1, active compounds read low
[6] = S. cerevisiae deletion strains, locus YEL061C, strain CIN8, active compounds read low
[7] = S. cerevisiae deletion strains, locus YGR078C, strain PAC10, active compounds read low
[8] = S. cerevisiae deletion strains, locus YHR030C, strain SLT2, active compounds read low
[9] = S. cerevisiae deletion strains, locus YHR087W, strain rtc3, active compounds read low
[10] = S. cerevisiae deletion strains, locus YJR043C, strain POL32, active compounds read low
[11] = S. cerevisiae deletion strains, locus YJR075W, strain HOC1, active compounds read low
[12] = S. cerevisiae deletion strains, locus YLR039C, strain RIC1, active compounds read low
[13] = S. cerevisiae deletion strains, locus YLR058C, strain SHM2 (second series), active compounds read low
[14] = S. cerevisiae deletion strains, locus YLR085C, strain ARP6, active compounds read low
[15] = S. cerevisiae deletion strains, locus YLR262C, strain YPT6, active compounds read low
[16] = S. cerevisiae deletion strains, locus YML094W, strain GIM5, active compounds read low
[17] = S. cerevisiae deletion strains, locus YMR219W, strain ESC1, active compounds read low
[18] = S. cerevisiae deletion strains, locus YMR263W, strain SAP30, active compounds read low
[19] = S. cerevisiae deletion strains, locus YMR307W, strain GAS1, active compounds read low
[20] = S. cerevisiae deletion strains, locus YNL153C, strain GIM3, active compounds read low
[21] = S. cerevisiae deletion strains, locus YNL298W, strain CLA4 (second series), active compounds read low
[22] = S. cerevisiae deletion strains, locus YNL322C, strain KRE1, active compounds read low
[23] = S. cerevisiae deletion strains, locus YNR030W, strain Alg12, active compounds read low
[24] = S. cerevisiae deletion strains, locus YOL006C, strain TOP1, active compounds read low
[25] = S. cerevisiae deletion strains, locus YPL055C, strain LGE1, active compounds read low
[26] = S. cerevisiae deletion strains, locus YPL241C, strain CIN2, active compounds read low
[27] = S. cerevisiae deletion strains, locus YPR135W, strain CTF4, active compounds read low

Q: With `O=C1CCCN1c1ccc(Cl)c(Cl)c1` as the molecule, how does the normalized growth [1] read?
A: 0.987

Q: And the normalized growth [2]?
A: 0.977

Q: And the normalized growth [3]?
A: 0.939

Q: What about the normalized growth [4] of the same molecule?
A: 0.969

Q: What about the normalized growth [5] of the same molecule?
A: 0.968

Q: And the normalized growth [6]?
A: 0.933

Q: What about the normalized growth [7] of the same molecule?
A: 0.976

Q: What about the normalized growth [8] of the same molecule?
A: 0.8

Q: And the normalized growth [9]?
A: 0.989

Q: What about the normalized growth [10] of the same molecule?
A: 0.97

Q: What about the normalized growth [11] of the same molecule?
A: 0.983

Q: And the normalized growth [12]?
A: 0.916

Q: And the normalized growth [13]?
A: 0.988

Q: What about the normalized growth [14] of the same molecule?
A: 0.894

Q: And the normalized growth [15]?
A: 0.949

Q: And the normalized growth [16]?
A: 0.853 (active)

Q: And the normalized growth [17]?
A: 0.988

Q: What about the normalized growth [18] of the same molecule?
A: 0.984

Q: What about the normalized growth [19] of the same molecule?
A: 0.9

Q: And the normalized growth (S. cerevisiae deletion strains, locus YNL128W, strain TEP1, active compounds read low)?
A: 0.94

Q: What about the normalized growth [20] of the same molecule?
A: 0.95

Q: And the normalized growth [21]?
A: 0.911

Q: And the normalized growth [22]?
A: 0.974

Q: And the normalized growth [23]?
A: 0.96

Q: What about the normalized growth [24] of the same molecule?
A: 0.748

Q: And the normalized growth [25]?
A: 0.889

Q: And the normalized growth [26]?
A: 0.847 (active)

Q: What about the normalized growth [27] of the same molecule?
A: 0.913

Q: What about the normalized growth (S. cerevisiae strains, strain wild type, active compounds read low) of the same molecule?
A: 0.978

Q: For `O=C(Cc1ccc(Cl)c(Cl)c1)OCCN1CCCC1`, which normalized growth (S. cerevisiae deletion strains, locus YAL040C, strain CLN3, active compounds read low) is on record?
A: 1.02

Q: What about the normalized growth (S. cerevisiae deletion strains, locus YDR363W, strain ESC2, active compounds read low) of the same molecule?
A: 1.02

Q: What about the normalized growth (S. cerevisiae deletion strains, locus YER002W, strain NOP16, active compounds read low) of the same molecule?
A: 0.997

Q: What about the normalized growth [7] of the same molecule?
A: 0.994

Q: And the normalized growth [20]?
A: 0.999

Q: What about the normalized growth (S. cerevisiae deletion strains, locus YNL175C, strain NOP13, active compounds read low) of the same molecule?
A: 1.02

Q: And the normalized growth (S. cerevisiae deletion strains, locus YNL197C, strain WHI3, active compounds read low)?
A: 1

Q: And the normalized growth (S. cerevisiae deletion strains, locus YNL224C, strain SQS1, active compounds read low)?
A: 1.01

Q: And the normalized growth [22]?
A: 0.99

Q: And the normalized growth (S. cerevisiae deletion strains, locus YOR083W, strain WHI5 (second series), active compounds read low)?
A: 1.03

Q: Which normalized growth [1] does the source give for `Cc1ccc(=O)n(Cc2ccc(Cl)c(Cl)c2)n1` here?
A: 0.989

Q: What about the normalized growth [2] of the same molecule?
A: 1.01

Q: What about the normalized growth [3] of the same molecule?
A: 0.958

Q: And the normalized growth [4]?
A: 0.989

Q: And the normalized growth [5]?
A: 0.968

Q: What about the normalized growth [6] of the same molecule?
A: 1

Q: And the normalized growth [7]?
A: 0.977

Q: What about the normalized growth [8] of the same molecule?
A: 0.892

Q: And the normalized growth [9]?
A: 1.01

Q: What about the normalized growth [10] of the same molecule?
A: 0.966

Q: What about the normalized growth [11] of the same molecule?
A: 0.986

Q: What about the normalized growth (S. cerevisiae deletion strains, locus YKL190W, strain CNB1, active compounds read low) of the same molecule?
A: 0.988

Q: And the normalized growth [12]?
A: 0.921

Q: And the normalized growth [13]?
A: 0.986

Q: And the normalized growth [14]?
A: 0.938

Q: What about the normalized growth [15] of the same molecule?
A: 0.913

Q: What about the normalized growth [16] of the same molecule?
A: 0.974

Q: What about the normalized growth [17] of the same molecule?
A: 0.992

Q: What about the normalized growth [18] of the same molecule?
A: 0.99

Q: What about the normalized growth [19] of the same molecule?
A: 1.06

Q: What about the normalized growth [20] of the same molecule?
A: 0.949

Q: And the normalized growth [21]?
A: 0.954

Q: And the normalized growth [22]?
A: 0.988

Q: What about the normalized growth [23] of the same molecule?
A: 0.988

Q: And the normalized growth [24]?
A: 0.899

Q: And the normalized growth [25]?
A: 1.03

Q: And the normalized growth [26]?
A: 0.985

Q: And the normalized growth [27]?
A: 0.918
